9 compounds from PubChem BioAssay (NCI) can be followed below.

Test systems include SR leukemia; RPMI-8226 leukemia; OVCAR-8 ovarian; OVCAR-5 ovarian; OVCAR-4 ovarian; SK-OV-3 ovarian; IGROV1 ovarian; OVCAR-3 ovarian; HS 578T breast; NCI/ADR-RES ovarian; T-47D breast; BT-549 breast; MDA-MB-435 melanoma; SW-620 colon; MCF7 breast; HCT-116 colon; HCC-2998 colon; KM12 colon.
Assay in all cases: NCI-60 one-dose screen, 48 h (100 = growth as untreated, 0 = no growth, -100 = all killed)
What all share (details): 10 µM unless noted

Structures are written as SMILES. About 83,000 compounds went through this panel and 20% of them were active in at least one assay; those are over-represented in the sample as a whole.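 Each cell line was grown in a 96-well plate and treated with one concentration of compound for 48 hours. Values below 10 were considered active.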 Unmarked numbers belong to inactive results. Calls of active or inactive are those of the source.

For the compound `O=C1CCNC1`, the growth in the experiment with SR leukemia was 106%; in the experiment with RPMI-8226 leukemia it was 102%; in the experiment with OVCAR-8 ovarian, 100%; in the experiment on OVCAR-5 ovarian it was 105%; with OVCAR-4 ovarian, 97.8%; in the experiment with SK-OV-3 ovarian it was 107%. Further, the growth was 118% with IGROV1 ovarian; 109% in the experiment with OVCAR-3 ovarian; 114% in the experiment with HS 578T breast; 110% in the experiment on NCI/ADR-RES ovarian; 107% in the experiment on T-47D breast; 105% in the experiment on BT-549 breast. Besides, the growth with MDA-MB-435 melanoma was 104%; in the experiment on SW-620 colon, 103%; in the experiment on MCF7 breast, 103%; in the experiment with HCT-116 colon, 105%; in the experiment on HCC-2998 colon it was 118%; in the experiment on KM12 colon it was 111%.
Regarding `Nc1ncn([C@@H]2O[C@H](CO)[C@@H](O)C2(F)F)c(=O)n1`, the growth in the experiment with SR leukemia was 15%; in the experiment with RPMI-8226 leukemia, 39.2%; in the experiment on OVCAR-8 ovarian, 49.8%; with OVCAR-5 ovarian it was 87%; in the experiment with OVCAR-4 ovarian it was 94.9%; in the experiment with SK-OV-3 ovarian, 71.1%. Also, the growth in the experiment on IGROV1 ovarian was 56.8%; with OVCAR-3 ovarian, 70.6%; in the experiment on HS 578T breast it was 90.4%; in the experiment with NCI/ADR-RES ovarian, 42.1%; in the experiment with T-47D breast, 76.2%; with BT-549 breast, 53.6%. Also, the growth is 53% in the experiment on MDA-MB-435 melanoma; 51.2% in the experiment with SW-620 colon; 20.7% with MCF7 breast; 29.8% in the experiment with HCT-116 colon; 60.4% with HCC-2998 colon; 61.2% in the experiment with KM12 colon.
As to `CC[C@H](Nc1ncnc2nc[nH]c12)c1nc2cccc(NCc3ccc(C(=O)NO)nc3)c2c(=O)n1-c1ccccc1`, the growth is 11.6% in the experiment on SR leukemia; 6.61% (active) in the experiment with RPMI-8226 leukemia; 36.9% with OVCAR-8 ovarian; 84.9% with OVCAR-5 ovarian; 70.4% in the experiment with OVCAR-4 ovarian; 80.8% in the experiment on SK-OV-3 ovarian. The growth in the experiment on IGROV1 ovarian was 30.9%; in the experiment on OVCAR-3 ovarian it was 41.5%; in the experiment with HS 578T breast, 13.8%; in the experiment with NCI/ADR-RES ovarian it was 106%; in the experiment on T-47D breast, 6.8% (active); in the experiment with BT-549 breast it was 13.3%. Further, the growth in the experiment with MDA-MB-435 melanoma was 25.4%; with SW-620 colon, 47.2%; with MCF7 breast, 13.3%; with HCT-116 colon it was 9.03% (active); in the experiment on HCC-2998 colon, 67.6%; with KM12 colon, 60.9%.
For the compound `C[C@H]1C[C@@H](n2cnc3c(N)nccc32)[C@H](O)[C@@H]1O`, the growth with SR leukemia was -54.1% (active); with RPMI-8226 leukemia, 117%; with OVCAR-8 ovarian, 99%; in the experiment on OVCAR-5 ovarian, 103%; in the experiment on OVCAR-4 ovarian, 110%; in the experiment with SK-OV-3 ovarian, 117%. Further, the growth in the experiment on IGROV1 ovarian is 560%; in the experiment with OVCAR-3 ovarian it was 120%; with HS 578T breast, 109%; in the experiment on NCI/ADR-RES ovarian, 128%; with T-47D breast, 102%; in the experiment with BT-549 breast, 93.7%. Further, the growth in the experiment on MDA-MB-435 melanoma is 113%; with SW-620 colon it was 87.2%; in the experiment with MCF7 breast it was 90.1%; in the experiment on HCT-116 colon, 86.8%; with HCC-2998 colon it was 101%; in the experiment with KM12 colon, 80.8%.
`Cc1ccc(OCCn2ccc(=O)n(CCOc3ccc(Cl)cc3C(=O)c3cc(C)cc(C)c3)c2=O)cc1`: the growth in the experiment on SR leukemia was 19.7%; with RPMI-8226 leukemia, 34.1%; in the experiment on OVCAR-8 ovarian, 70%; in the experiment with OVCAR-5 ovarian, 87.2%; in the experiment on OVCAR-4 ovarian it was 47.3%; with SK-OV-3 ovarian it was 59.8%. In addition, the growth with IGROV1 ovarian was 61.4%; with OVCAR-3 ovarian, 25.1%; in the experiment with HS 578T breast it was 37.2%; with NCI/ADR-RES ovarian it was 20.1%; in the experiment on T-47D breast, 39.5%; in the experiment with BT-549 breast it was 55.1%. In addition, the growth in the experiment on MDA-MB-435 melanoma was -3.9% (active); in the experiment with SW-620 colon, 29.7%; in the experiment on MCF7 breast, 22.4%; with HCT-116 colon, 34.5%; in the experiment with HCC-2998 colon, 64.5%; with KM12 colon, 36.9%.
With `COc1ccc2c(c1)/C(=C/c1c(-c3cc(OC)c(OC)c(OC)c3)nc3sccn13)C(=O)N2`, the growth is -41.1% (active) in the experiment on SR leukemia; 60.7% with RPMI-8226 leukemia; 105% in the experiment on OVCAR-8 ovarian; 85.2% in the experiment on OVCAR-5 ovarian; 95.8% with OVCAR-4 ovarian; 106% with SK-OV-3 ovarian. In addition, the growth in the experiment on IGROV1 ovarian is 29.2%; in the experiment on OVCAR-3 ovarian, 99.5%; in the experiment with HS 578T breast, 85.7%; with NCI/ADR-RES ovarian, 98.9%; with T-47D breast it was 86.6%; with BT-549 breast, 98.9%. The growth with MDA-MB-435 melanoma is 100%; with SW-620 colon it was 99.9%; in the experiment on MCF7 breast, 92.4%; in the experiment with HCT-116 colon it was 88.3%; in the experiment with HCC-2998 colon, 106%; in the experiment with KM12 colon, 84%.
As for `BrCCCOc1ccc(Oc2ccc(OCCCBr)cc2)cc1`, the growth is 93.8% in the experiment with SR leukemia; 98% in the experiment with RPMI-8226 leukemia; 94.6% in the experiment with OVCAR-8 ovarian; 122% in the experiment with OVCAR-5 ovarian; 99% in the experiment with OVCAR-4 ovarian; 123% in the experiment with SK-OV-3 ovarian. Further, the growth in the experiment with IGROV1 ovarian was 97.7%; with OVCAR-3 ovarian, 123%; with HS 578T breast, 92.8%; in the experiment with NCI/ADR-RES ovarian, 110%; in the experiment with T-47D breast, 113%; in the experiment with BT-549 breast, 91%. Moreover, the growth in the experiment with MDA-MB-435 melanoma was 107%; in the experiment on SW-620 colon it was 108%; in the experiment with MCF7 breast, 97.9%; with HCT-116 colon, 102%; in the experiment on HCC-2998 colon it was 119%; with KM12 colon, 113%.
Turning to `Cc1cc2c(-c3nc4ccccc4[nH]3)c(O)c(O)cc2c(O)c1-c1c(C)cc2c(-c3nc4ccccc4[nH]3)c(O)c(O)cc2c1O`, the growth in the experiment on SR leukemia is 6% (active); in the experiment on RPMI-8226 leukemia it was 9.72% (active); with OVCAR-8 ovarian, -6.85% (active); with OVCAR-5 ovarian, 26.2%; in the experiment on OVCAR-4 ovarian, 6.83% (active); in the experiment with SK-OV-3 ovarian, -35.6% (active). Also, the growth in the experiment on IGROV1 ovarian was 12.7%; in the experiment on OVCAR-3 ovarian, 20.6%; in the experiment with HS 578T breast, 4.85% (active); in the experiment with NCI/ADR-RES ovarian, -12.6% (active); in the experiment on T-47D breast it was -16.7% (active); in the experiment with BT-549 breast, -6.04% (active). Moreover, the growth was 23.3% in the experiment with MDA-MB-435 melanoma; 23.4% in the experiment with SW-620 colon; 5.3% (active) with MCF7 breast; 7.37% (active) in the experiment on HCT-116 colon; 19.5% with HCC-2998 colon; -38.6% (active) in the experiment with KM12 colon.
On to `COc1cc(OC)cc(-c2ccc(-c3ccc(C(=N)N)cc3)s2)c1`, for which the growth is -4.93% (active) in the experiment on SR leukemia; -58.2% (active) in the experiment on RPMI-8226 leukemia; -27.8% (active) in the experiment on OVCAR-8 ovarian; -82% (active) in the experiment on OVCAR-5 ovarian; -67.5% (active) with OVCAR-4 ovarian; -81.9% (active) with SK-OV-3 ovarian. The growth is -71.1% (active) with IGROV1 ovarian; -86.2% (active) in the experiment with OVCAR-3 ovarian; -51.8% (active) with HS 578T breast; -51.4% (active) in the experiment with NCI/ADR-RES ovarian; -53.6% (active) in the experiment on T-47D breast; -72.4% (active) with BT-549 breast. The growth with MDA-MB-435 melanoma is -97.5% (active); with SW-620 colon, -73.7% (active); in the experiment with MCF7 breast, -75.2% (active); in the experiment on HCT-116 colon, -93.3% (active); in the experiment on HCC-2998 colon it was -76.5% (active); in the experiment on KM12 colon it was -84.9% (active).
